Potency and affinity values are given separately. Results filed as inconclusive are left out. Activity calls are given as the source filed them.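 Rule for the calls: active = fitted half-maximal concentration no higher than twice the top tested dose, in every repeat run; inconclusive = repeat runs disagree, poor fit, or flat partial inhibition; inactive = the rest.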
Molecular target: Endoplasmic reticulum aminopeptidase 1 (Homo sapiens) (UniProt Q9NZ08)
Assay: ERAP1 aminopeptidase inhibitors, dose response, biochemical, cherry-pick, set 2, plate reader (AID 743314)
Settings: Recombinant ERAP1, Leu-AMC fluorescence, 60 min; series mostly up to 11 µM

Endoplasmic reticulum aminopeptidase 1 (Homo sapiens), sequence (Q9NZ08 whole entry, looked up): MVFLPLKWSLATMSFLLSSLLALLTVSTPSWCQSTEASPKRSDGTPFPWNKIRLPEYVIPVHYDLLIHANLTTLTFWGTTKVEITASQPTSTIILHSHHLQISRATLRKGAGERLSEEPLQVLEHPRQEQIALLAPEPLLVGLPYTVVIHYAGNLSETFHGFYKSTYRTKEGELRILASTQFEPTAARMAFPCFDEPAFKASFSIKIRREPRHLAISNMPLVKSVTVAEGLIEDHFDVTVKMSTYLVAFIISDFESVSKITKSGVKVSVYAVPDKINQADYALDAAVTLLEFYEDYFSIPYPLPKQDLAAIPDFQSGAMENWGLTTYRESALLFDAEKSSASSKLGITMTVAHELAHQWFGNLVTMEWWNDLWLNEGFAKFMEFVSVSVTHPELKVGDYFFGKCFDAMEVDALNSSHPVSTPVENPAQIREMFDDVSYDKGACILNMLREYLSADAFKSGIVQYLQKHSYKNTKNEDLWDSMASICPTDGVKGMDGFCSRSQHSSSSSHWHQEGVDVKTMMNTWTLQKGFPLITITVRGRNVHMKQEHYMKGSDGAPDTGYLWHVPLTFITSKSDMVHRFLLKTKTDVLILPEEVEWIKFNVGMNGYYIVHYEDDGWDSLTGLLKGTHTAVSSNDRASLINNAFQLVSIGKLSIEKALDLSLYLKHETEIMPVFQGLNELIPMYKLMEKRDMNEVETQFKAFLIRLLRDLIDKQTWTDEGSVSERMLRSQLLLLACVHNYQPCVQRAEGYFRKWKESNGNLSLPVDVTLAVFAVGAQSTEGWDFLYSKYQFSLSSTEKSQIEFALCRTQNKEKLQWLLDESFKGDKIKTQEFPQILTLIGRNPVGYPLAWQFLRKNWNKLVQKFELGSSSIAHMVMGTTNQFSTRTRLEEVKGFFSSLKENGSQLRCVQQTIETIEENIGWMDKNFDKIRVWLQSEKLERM

outcome, inactive:
Cc1cc(S(=O)(=O)c2cc3ccc(O)c(C)c3oc2=O)ccc1F
C[C@@H]1CCCCO[C@H](CN(C)Cc2ccc(C(=O)O)cc2)[C@H](C)CN([C@@H](C)CO)C(=O)c2cc(NC(=O)Nc3ccc(C(F)(F)F)cc3)ccc2O1
COc1ccc(S(=O)(=O)N(C)C[C@H]2Oc3ccc(N(C)C)cc3CC(=O)N([C@H](C)CO)C[C@H]2C)cc1
COc1cccc(-c2ccc([C@H]3[C@H]4CN(C(=O)c5cccnc5)CC(=O)N4[C@H]3CO)cc2)c1
COc1ccc(CN(C)C[C@H]2OCCCC[C@@H](C)Oc3ccc(NS(=O)(=O)c4cccs4)cc3C(=O)N([C@H](C)CO)C[C@@H]2C)cc1
COc1ccc(CN(C)C[C@@H]2Oc3c(NC(=O)NC4CCCCC4)cccc3C(=O)N([C@@H](C)CO)C[C@@H]2C)cc1
C[C@H](CO)N1C[C@H](C)[C@@H](CN(C)C(=O)Nc2ccccc2)Oc2ccc(NC(=O)Nc3cccc4ccccc34)cc2C1=O
CCCNC(=O)N1C[C@@H](C)[C@@H](OC)CN(C)C(=O)c2cc(NS(=O)(=O)CC(F)(F)F)ccc2OC[C@@H]1C
C[C@@H]1CN([C@H](C)CO)C(=O)c2cc(NC(=O)CCN3CCOCC3)ccc2O[C@H]1CN(C)S(=O)(=O)c1ccccc1
COc1ccc(CN(C)C[C@@H]2Oc3c(NC(=O)NC4CCCCC4)cccc3C(=O)N([C@H](C)CO)C[C@H]2C)cc1
COc1ccc(CN(C)C[C@H]2OCCCC[C@@H](C)Oc3ccc(NS(=O)(=O)c4cccs4)cc3C(=O)N([C@@H](C)CO)C[C@@H]2C)cc1
COc1ccc(CN(C)C[C@@H]2OCCCC[C@H](C)Oc3ccc(NS(=O)(=O)c4cccs4)cc3C(=O)N([C@H](C)CO)C[C@@H]2C)cc1
CCc1nnc(NC(=O)c2cc(S(=O)(=O)N3CCOCC3)ccc2N2CCCCC2)s1
COc1ccc2c3c(n(C)c2c1)[C@H](CO)N(C)CC31CN(C(=O)c2cccnc2)C1
CCc1ccc(NS(=O)(=O)c2ccc(C)c(C(=O)N3CCOCC3)c2)cc1
Cc1ccc(S(=O)(=O)N2CCN(C(=O)COC(=O)c3ccc(Cl)c(S(N)(=O)=O)c3)CC2)c(C)c1
COc1ccc(CN(C)C[C@@H]2OCCCC[C@H](C)Oc3ccc(NS(=O)(=O)c4cccs4)cc3C(=O)N([C@H](C)CO)C[C@H]2C)cc1
COc1ccc(CNCc2c(O)c(Cl)cc3c(C)c(C)c(=O)oc23)c(OC)c1
O=C(C[C@H]1CC[C@H](NC(=O)C2CCOCC2)[C@H](CO)O1)NCc1ccncc1
Cc1ccc(CN2C(=O)CCC2C(=O)NCCN2CCN(c3cccc(Cl)c3)CC2)cc1 (stereo not drawn)
CCC(C)N(C(=O)COC(=O)c1nc2nc(C)cc(C)n2n1)C1CCS(=O)(=O)C1 (stereo not drawn)
Cc1ccc(NC(=O)C2CCCN2C(=O)c2cccs2)c(C)c1 (stereo not drawn)
CC(=O)Oc1cc2oc(=O)cc(C)c2cc1Cl
C[C@H](CO)N1C[C@H](C)[C@H](CN(C)S(=O)(=O)c2ccccc2)Oc2ccc(NC(=O)CCN3CCOCC3)cc2C1=O
C[C@@H]1CCCCO[C@H](CN(C)C)[C@@H](C)CN([C@H](C)CO)C(=O)c2cc(NS(=O)(=O)c3ccc(Cl)cc3)ccc2O1
COCc1cn(CC[C@@H]2CC[C@H](NC(=O)CCN3CCCCC3)[C@H](CO)O2)nn1
COc1ccc(CN(C)C[C@@H]2Oc3ccc(NS(=O)(=O)c4ccc(C)cc4)cc3C(=O)N([C@@H](C)CO)C[C@@H]2C)cc1
Cc1cc(Br)ccc1NC(=O)CN(C)C(=O)Cn1c(=O)cnc2ccccc21
CN(C)C(=O)c1cccc(-c2ccc3c(c2)[C@H]2[C@H](CCN2Cc2nccs2)[C@@H](CO)N3)c1
Cn1cnc(Sc2ncnc3nc[nH]c23)c1[N+](=O)[O-]
Cc1noc(C)c1NC(=O)N(C)C[C@H]1Oc2c(NC(=O)Nc3ccc(F)cc3)cccc2C(=O)N([C@H](C)CO)C[C@@H]1C
COc1ccccc1-c1cccc(-c2nc(C(=O)Nc3nccs3)cc3c2[C@@H](CCO)N(C(=O)CC2CC2)C3)c1
CC(=O)N1CC[C@@H]2[C@@H](CO)N(C)c3ccc(-c4ccc(C#N)cc4)cc3[C@@H]21
CN1CCN(S(=O)(=O)c2cccc(C(=O)Nc3cc(Cl)ccc3N3CCOCC3)c2)CC1
COc1ccccc1-c1cn(CC[C@H]2CC[C@H](NS(=O)(=O)c3ccccc3C)[C@@H](CO)O2)nn1
O=C(C[C@@H]1CC[C@@H]2[C@H](COC[C@@H](O)CN2C(=O)Cc2ccccc2)O1)NC1CCC1
C[C@H]1CN([C@@H](C)CO)C(=O)c2cc(NC(=O)CCN3CCOCC3)ccc2O[C@@H]1CN(C)S(=O)(=O)c1ccccc1
C[C@H]1CN([C@@H](C)CO)C(=O)c2cc(-c3ccc(F)cc3)cnc2O[C@H]1CN(C)CC1CCCCC1
